Results published in PubChem BioAssay AID1159580 (chemical genetic matrix, 2015).
Hit rate of the full screen: of about 5,500 compounds, about 2,000 (36%) were called active. Not shown: some 18% with an inconclusive outcome. Cut-off read from the data, not from the text of the source: active = normalized growth mostly below about 0.91 (no sharp cut-off); inconclusive = no clear call, values can overlap the other calls; inactive = mostly above about 0.92. Some of the results follow.

Test: chemical genetic growth profiling, strain panel (AID 1159580);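 note: tested at 20 µM; growth read once vehicle control cultures reached saturation at 30 °C; 1 = growth at the plate median or of vehicle wells; lower values mean less growth of the strain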
Conditions: S. cerevisiae deletion strains, growth OD
[1] = locus YAR019C, strain CDC15, stronger effect = lower value
[2] = locus YBL105C, strain PKC1, stronger effect = lower value
[3] = locus YBR135W, strain CKS1, stronger effect = lower value
[4] = locus YBR136W, strain MEC1, stronger effect = lower value
[5] = locus YBR160W, strain CDC28, stronger effect = lower value
[6] = locus YDL017W, strain CDC7, stronger effect = lower value
[7] = locus YDL028C, strain MPS1, stronger effect = lower value
[8] = locus YDL101C, strain DUN1, stronger effect = lower value
[9] = locus YDL108W, strain KIN28, stronger effect = lower value
[10] = locus YDL132W, strain cdc53, stronger effect = lower value
[11] = locus YDL214C, strain PRR2, stronger effect = lower value
[12] = locus YDR052C, strain DBF4, stronger effect = lower value
[13] = locus YDR054C, strain cdc34, stronger effect = lower value
[14] = locus YDR226W, strain ADK1, stronger effect = lower value
[15] = locus YDR477W, strain SNF1, stronger effect = lower value
[16] = locus YER123W, strain YCK3, stronger effect = lower value
[17] = locus YER133W, strain GLC7, stronger effect = lower value
[18] = locus YFL009W, strain cdc4, stronger effect = lower value
[19] = locus YFL029C, strain CAK1, stronger effect = lower value
[20] = locus YFR003C, strain YPI1, stronger effect = lower value
[21] = locus YFR019W, strain FAB1, stronger effect = lower value
[22] = locus YFR028C, strain CDC14, stronger effect = lower value
[23] = locus YGR040W, strain KSS1, stronger effect = lower value
[24] = locus YGR092W, strain DBF2, stronger effect = lower value
[25] = locus YHR030C, strain SLT2, stronger effect = lower value
[26] = locus YHR079C, strain IRE1, stronger effect = lower value
[27] = locus YHR205W, strain SCH9, stronger effect = lower value
[28] = locus YIL147C, strain SLN1, stronger effect = lower value
[29] = locus YJL095W, strain BCK1, stronger effect = lower value
[30] = locus YJL128C, strain PBS2, stronger effect = lower value
[31] = locus YJL157C, strain FAR1, stronger effect = lower value
[32] = locus YJR016C, strain ILV3, stronger effect = lower value
[33] = locus YJR066W, strain TOR1 (second series), stronger effect = lower value
[34] = locus YKL048C, strain ELM1, stronger effect = lower value
[35] = locus YKL067W, strain YNK1, stronger effect = lower value
[36] = locus YKL101W, strain HSL1, stronger effect = lower value
[37] = locus YKL193C, strain SDS22, stronger effect = lower value
[38] = locus YKL203C, strain TOR2, stronger effect = lower value
[39] = locus YLR113W, strain HOG1, stronger effect = lower value
[40] = locus YLR133W, strain CKI1, stronger effect = lower value
[41] = locus YLR403W, strain SFP1, stronger effect = lower value
[42] = locus YML070W, strain DAK1, stronger effect = lower value
[43] = locus YMR001C, strain CDC5, stronger effect = lower value
[44] = locus YMR205C, strain PFK2 (second series), stronger effect = lower value
[45] = locus YMR277W, strain FCP1, stronger effect = lower value
[46] = locus YNL006W, strain LST8, stronger effect = lower value
[47] = locus YNL020C, strain ARK1, stronger effect = lower value
[48] = locus YNL161W, strain CBK1, stronger effect = lower value
[49] = locus YNL207W, strain RIO2, stronger effect = lower value
[50] = locus YNL222W, strain SSU72, stronger effect = lower value
[51] = locus YNL307C, strain MCK1 (second series), stronger effect = lower value
[52] = locus YOL078W, strain AVO1, stronger effect = lower value
[53] = locus YOL136C, strain PFK27, stronger effect = lower value
[54] = locus YOR061W, strain CKA2, stronger effect = lower value
[55] = locus YOR119C, strain RIO1, stronger effect = lower value
[56] = locus YOR231W, strain MKK1, stronger effect = lower value
[57] = locus YOR329C, strain SCD5, stronger effect = lower value
[58] = locus YPL031C, strain PHO85, stronger effect = lower value
[59] = locus YPL153C, strain RAD53, stronger effect = lower value
[60] = locus YPL204W, strain HRR25, stronger effect = lower value
[61] = locus YPL209C, strain IPL1, stronger effect = lower value
[62] = locus YPL256C, strain CLN2, stronger effect = lower value
[63] = locus YPR025C, strain CCL1, stronger effect = lower value
[64] = locus YPR106W, strain ISR1, stronger effect = lower value
[65] = locus YPR111W, strain DBF20, stronger effect = lower value
[66] = strain NNK1, stronger effect = lower value
[67] = strain TSCII, stronger effect = lower value

Measured: normalized growth

Cc1ccc(S(=O)(=O)Nc2nc(-c3ccc(C)c(Cl)c3)c(C)s2)cc1
active: [25] 1.77 [resistant] | [26] 2.3 [resistant] | [29] 1.77 [resistant] | [39] 1.41 [resistant] | [56] 2.03 [resistant] | [62] 1.74 [resistant]
inactive: [1] 0.994 | [2] 0.99 | [3] 0.98 | [4] 0.991 | [5] 0.988 | [6] 0.991 | [7] 0.988 | [8] 0.989 | [9] 0.993 | [10] 0.983 | [11] 0.989 | [12] 0.983 | [13] 0.989 | [14] 0.985 | [15] 1.04 | [16] 1.02 | [17] 1.02 | [18] 0.989 | [19] 0.998 | [20] 0.992 | [21] 1.02 | [22] 0.99 | [23] 1.02 | [24] 1.01 | [27] 0.942 | [28] 0.983 | [30] 0.925 | [31] 1.02 | [32] 0.979 | [33] 1.04 | [34] 0.986 | [35] 0.997 | [36] 0.981 | [37] 0.986 | [38] 1.08 | [40] 0.995 | [41] 1.02 | [42] 0.99 | [43] 0.988 | [44] 0.987 | [45] 0.992 | [46] 0.981 | [47] 0.996 | [48] 0.992 | [49] 0.996 | [50] 0.996 | [51] 0.982 | [52] 0.991 | [53] 0.987 | [54] 1.02 | [55] 1.05 | [57] 0.985 | [58] 1.02 | [59] 1.01 | [60] 1.03 | [61] 0.986 | [63] 0.985 | [64] 0.992 | [65] 0.987 | [66] 0.995 | [67] 0.994

Cc1ccc(-c2nc(NS(=O)(=O)c3cccc4nonc34)sc2C)cc1Cl
inactive: [1] 0.965 | [2] 0.972 | [3] 0.967 | [4] 0.973 | [5] 0.959 | [6] 0.97 | [7] 0.976 | [8] 0.962 | [9] 0.975 | [10] 0.964 | [11] 0.984 | [12] 0.972 | [13] 0.961 | [14] 0.97 | [15] 0.975 | [16] 1 | [17] 0.994 | [18] 0.972 | [19] 0.946 | [20] 0.965 | [21] 0.997 | [22] 0.964 | [23] 0.962 | locus YGR052W, strain FMP48, stronger effect = lower value 1.07 | [24] 0.991 | [25] 1.06 | [26] 1.07 | locus YHR082C, strain KSP1, stronger effect = lower value 1.09 | [27] 0.981 | [28] 0.972 | [29] 1.06 | [30] 0.975 | [31] 0.999 | [32] 0.972 | [33] 0.985 | locus YJR066W, strain TOR1, stronger effect = lower value 1.1 | [34] 0.981 | [35] 1 | [36] 0.967 | [37] 0.968 | [38] 1.04 | [39] 0.963 | [40] 0.978 | [41] 0.985 | [42] 0.987 | [43] 0.967 | [44] 0.981 | [45] 0.975 | [46] 0.967 | [47] 0.978 | [48] 0.959 | locus YNL183C, strain NPR1, stronger effect = lower value 1.01 | [49] 0.953 | [50] 0.947 | [51] 0.984 | [52] 0.951 | [53] 0.999 | [54] 0.988 | [55] 1.03 | [56] 1.01 | [57] 0.973 | [58] 0.993 | [59] 0.992 | [60] 0.991 | [61] 0.951 | [62] 1.01 | [63] 0.97 | [64] 0.963 | [65] 0.953 | [66] 0.971 | [67] 0.956
